Data on 66 compounds can be found in PubChem BioAssay AID1835 (Johns Hopkins Ion Channel Center, 2009).

The campaign covered roughly 2,400 compounds. About 750 (31%) were called active. This is one part of the list. Values without a mark were called inactive.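 Rule for the calls: active = median signal gain over dofetilide-blocked control wells reaching their mean plus 3 SD, so readout 1 at least 0; inactive = the rest.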

For this assay, the target named is Voltage-gated inwardly rectifying potassium channel KCNH2 (Homo sapiens) (UniProt Q12809). The experiment in a line: modulators restoring hERG flux under dofetilide – cell-based, thallium flux, duplicate retest, dofetilide IC70, confirmation (AID 1835). The note with it: hERG cell line, FluxOR thallium flux, dofetilide-blocked; at 10 µM; stronger effect = higher value.
Voltage-gated inwardly rectifying potassium channel KCNH2 (Homo sapiens), sequence (Q12809 whole entry, looked up): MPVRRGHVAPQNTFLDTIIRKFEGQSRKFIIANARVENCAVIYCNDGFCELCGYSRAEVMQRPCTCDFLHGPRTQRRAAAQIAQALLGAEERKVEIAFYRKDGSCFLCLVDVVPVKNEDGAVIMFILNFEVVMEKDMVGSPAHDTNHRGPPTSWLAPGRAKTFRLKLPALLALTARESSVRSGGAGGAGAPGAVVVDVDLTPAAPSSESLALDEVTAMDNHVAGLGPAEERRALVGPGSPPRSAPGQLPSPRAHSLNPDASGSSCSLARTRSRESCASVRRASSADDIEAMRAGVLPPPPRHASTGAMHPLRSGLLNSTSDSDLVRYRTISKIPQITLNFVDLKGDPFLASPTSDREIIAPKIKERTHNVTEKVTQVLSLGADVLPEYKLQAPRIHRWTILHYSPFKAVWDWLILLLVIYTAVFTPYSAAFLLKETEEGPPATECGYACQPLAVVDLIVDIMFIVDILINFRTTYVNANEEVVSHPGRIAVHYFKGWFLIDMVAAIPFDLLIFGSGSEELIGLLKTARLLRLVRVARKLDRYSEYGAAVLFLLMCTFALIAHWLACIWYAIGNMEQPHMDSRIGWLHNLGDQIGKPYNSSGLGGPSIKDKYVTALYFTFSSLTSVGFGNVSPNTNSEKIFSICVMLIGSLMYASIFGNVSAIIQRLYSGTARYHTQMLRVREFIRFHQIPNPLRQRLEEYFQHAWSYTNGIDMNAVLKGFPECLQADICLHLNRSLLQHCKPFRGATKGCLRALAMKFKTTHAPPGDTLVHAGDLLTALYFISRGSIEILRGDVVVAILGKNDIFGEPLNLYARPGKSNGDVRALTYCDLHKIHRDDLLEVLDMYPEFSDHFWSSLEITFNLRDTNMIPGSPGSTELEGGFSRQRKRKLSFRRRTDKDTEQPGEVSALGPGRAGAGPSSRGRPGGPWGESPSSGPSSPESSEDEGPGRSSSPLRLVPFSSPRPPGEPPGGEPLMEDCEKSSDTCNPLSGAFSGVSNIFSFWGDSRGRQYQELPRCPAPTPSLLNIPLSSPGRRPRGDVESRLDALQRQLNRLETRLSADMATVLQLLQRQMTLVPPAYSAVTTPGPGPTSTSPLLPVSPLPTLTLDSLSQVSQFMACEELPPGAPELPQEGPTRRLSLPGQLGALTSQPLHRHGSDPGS
`COc1ccc(S(=O)(=O)N2CCN(C(=O)CNC(=O)c3ccc4c(c3)OCO4)CC2)cc1`: the activity increase over dofetilide control, less the hit threshold is -11%.

With `O=c1c2ccc(Cl)cc2nc(-c2ccc([N+](=O)[O-])cc2)n1O`, the activity increase over dofetilide control, less the hit threshold was 16% (active).

On to `CCC(=O)N1CCCc2ccccc21`, for which the activity increase over dofetilide control, less the hit threshold is -8%.

On to `O=C(Nc1cccc(N=Cc2cc(Cl)cc(Br)c2O)c1)c1ccco1`, for which the activity increase over dofetilide control, less the hit threshold was 6% (active).

As for `CC(=O)NC(CSC(CC(=O)c1ccco1)c1ccc(C)cc1)C(=O)O` (stereo unspecified), the activity increase over dofetilide control, less the hit threshold was -15%.

On to `Cn1cc([N+](=O)[O-])c(C(=O)NCc2cc3cc(Cl)ccc3[nH]2)n1`, for which the activity increase over dofetilide control, less the hit threshold is -12%.

With `Cc1ccc(Cn2c(O)c(N=NC(=S)Nc3ccccc3F)c3ccccc32)cc1`, the activity increase over dofetilide control, less the hit threshold was -13%.

Take `COc1ccccc1NC(=O)C(=O)NNC(=O)c1ccco1`: the activity increase over dofetilide control, less the hit threshold was 35% (active).

For `O=C(NC(=S)Nc1nc(-c2ccccc2)cs1)c1ccco1`, the activity increase over dofetilide control, less the hit threshold is 1% (active).

Turning to `O=C(NC(=S)Nc1nc(-c2ccc([N+](=O)[O-])cc2)cs1)c1ccco1`, the activity increase over dofetilide control, less the hit threshold is 16% (active).

As to `O=C1OCCC1Sc1nc2ccccc2c(=O)n1Cc1ccc(F)cc1` (stereo unspecified), the activity increase over dofetilide control, less the hit threshold is 9% (active).

As for `Cc1nn(-c2ccccc2)c(N2CCCC2)c1/C=N/O`, the activity increase over dofetilide control, less the hit threshold is -16%.

For the compound `N#Cc1ccccc1OCCN1C(=O)c2ccccc2C1=O`, the activity increase over dofetilide control, less the hit threshold is -4%.

On to `CCOC(=O)c1c(NC(=O)/C=C/c2ccco2)sc(C)c1C`, for which the activity increase over dofetilide control, less the hit threshold was -14%.

Take `COc1cc(/C=N/n2cnc3scc(-c4cccs4)c3c2=O)cc(OC)c1OC`: the activity increase over dofetilide control, less the hit threshold was -5%.

Regarding `O=C(CN1C(=O)COc2ccccc21)NCCCN1CCOCC1`, the activity increase over dofetilide control, less the hit threshold is -2%.

As to `Cc1ccc(NS(=O)(=O)c2ccc(NC(=O)c3ccccc3C(=O)O)cc2)cc1C`, the activity increase over dofetilide control, less the hit threshold was -5%.

Regarding `COc1ccc(-n2c(O)c(/C=C3\C=Nc4ccccc43)c(=O)[nH]c2=O)cc1`, the activity increase over dofetilide control, less the hit threshold was 21% (active).

Regarding `CCCNc1c(NS(=O)(=O)c2cccc(C#N)c2)c(=O)oc2ccccc12`, the activity increase over dofetilide control, less the hit threshold is -6%.

For the compound `Brc1ccc(C2=CC(c3ccco3)n3nnnc3N2)cc1` (stereo unspecified), the activity increase over dofetilide control, less the hit threshold was -13%.

With `CC(C)C(=O)Nc1c(-c2ccccc2F)c(=O)c2ccccc2n1C`, the activity increase over dofetilide control, less the hit threshold was -6%.

With `COC(=O)c1ccc(NN=Nc2ccc(C)cc2)cc1`, the activity increase over dofetilide control, less the hit threshold is -6%.

Turning to `O=C(CSc1nc2ccccc2o1)NCc1n[nH]c(=O)c2ccccc12`, the activity increase over dofetilide control, less the hit threshold is -4%.

For the compound `COc1ccccc1/C=C1\SC(=S)N(NS(=O)(=O)c2ccc(C)cc2)C1=O`, the activity increase over dofetilide control, less the hit threshold was -20%.

`CC(=O)N(C1=C(N)C(=O)c2ccccc2C1=O)C(C)C`: the activity increase over dofetilide control, less the hit threshold was -12%.

For the compound `CSc1nc(-c2ccccc2)[nH]c(=S)c1C(C)=O`, the activity increase over dofetilide control, less the hit threshold was 61% (active).

Regarding `CCOC(=O)c1sc2nc(N3CCOCC3)c3c(c2c1N)CCN(Cc1ccccc1)C3`, the activity increase over dofetilide control, less the hit threshold was -5%.

With `O=C(COC(=O)C1CCC(=O)N1)Nc1ccc(Oc2ccccc2)cc1` (stereo unspecified), the activity increase over dofetilide control, less the hit threshold is -9%.

As to `Nn1c(SCC(=O)Nc2ccc(F)cc2)nnc1C1CCCCC1`, the activity increase over dofetilide control, less the hit threshold was -24%.

With `Cc1ccc(Cc2c[nH]c(=S)s2)cc1`, the activity increase over dofetilide control, less the hit threshold is 44% (active).

With `CCCn1c(CC)nc([N+](=O)[O-])c1S(=O)(=O)c1ccccc1`, the activity increase over dofetilide control, less the hit threshold is 3% (active).

As for `CC(=O)c1c(C)nc(C)nc1NC(=O)C(C)C`, the activity increase over dofetilide control, less the hit threshold was -16%.

For `N#Cc1c(NC(=O)c2cc(-n3cnnc3)ccc2Cl)sc2c1CCCC2`, the activity increase over dofetilide control, less the hit threshold is 5% (active).

Consider `CC(=O)c1cc(N2CCC(C(=O)O)CC2)ccc1[N+](=O)[O-]`, for which the activity increase over dofetilide control, less the hit threshold is -22%.

Consider `CCOC(=O)N1CCN(C(=O)CSc2nnc(-c3ccccc3OC)o2)CC1`, for which the activity increase over dofetilide control, less the hit threshold is -8%.

For `CS(=O)(=O)N(Cc1ccccc1)c1ccc(C(=O)Nc2ccc(C(N)=O)cc2)cc1`, the activity increase over dofetilide control, less the hit threshold is 82% (active).

For the compound `COc1cccc(/C=N/Nc2nc3ccccc3[nH]2)c1O`, the activity increase over dofetilide control, less the hit threshold was -4%.

Regarding `CC(C1CC2CCC1C2)n1c(-c2cccs2)n[nH]c1=S` (stereo unspecified), the activity increase over dofetilide control, less the hit threshold was -4%.

For the compound `C=CCn1c(=S)[nH]c2scc(-c3cccs3)c2c1=O`, the activity increase over dofetilide control, less the hit threshold is 90% (active).

On to `CC(=O)/C=C1/C(=O)Nc2ccccc21`, for which the activity increase over dofetilide control, less the hit threshold is -39%.

For `CCOc1cc(Br)c(C(=O)O)cc1OC`, the activity increase over dofetilide control, less the hit threshold was -17%.

In the case of `CC(O)C(NS(=O)(=O)c1ccc(Cl)cc1)C(=O)OCc1cc([N+](=O)[O-])cc2c1OCOC2` (stereo unspecified), the activity increase over dofetilide control, less the hit threshold is -12%.

For `O=C(NCc1ccco1)C1CCN(C(=O)Cc2ccccc2)CC1`, the activity increase over dofetilide control, less the hit threshold was -7%.

Consider `COC(=O)c1ccccc1NC(=O)C1CCCN(S(C)(=O)=O)C1` (stereo unspecified), for which the activity increase over dofetilide control, less the hit threshold is -17%.

As for `C/C(=N\NC(=O)c1cc2ccccc2cc1O)c1ccccn1`, the activity increase over dofetilide control, less the hit threshold is -10%.

Regarding `CC(/C=C1\SC(=S)N(NS(=O)(=O)c2ccccc2)C1=O)=C\c1ccccc1`, the activity increase over dofetilide control, less the hit threshold was 15% (active).

For `O=C(NC(=S)Nc1ccccc1N1CCCC1)c1ccco1`, the activity increase over dofetilide control, less the hit threshold was 4% (active).

As for `O=C(NC(=S)Nc1ccccc1)c1cncc(C#Cc2ccccc2)c1`, the activity increase over dofetilide control, less the hit threshold was -8%.

For `Cc1nc2c(C(=O)NCCc3ccccc3)c[nH]n2c(=O)c1Cl`, the activity increase over dofetilide control, less the hit threshold was -3%.

For the compound `CCCNC(=O)N(C)c1nncnc1C(=O)NC`, the activity increase over dofetilide control, less the hit threshold is -7%.

For `Cc1[nH]n(-c2ccccc2)c(=O)c1N=Nc1ccc(C(N)=O)cc1`, the activity increase over dofetilide control, less the hit threshold is -23%.

`CCCN(C(=O)c1ccco1)c1nnc(-c2ccncc2)s1`: the activity increase over dofetilide control, less the hit threshold is 5% (active).

Regarding `O=C(O)Cc1cc(I)c(Oc2ccc(O)c(I)c2)c(I)c1`, the activity increase over dofetilide control, less the hit threshold is 18% (active).

With `O=C(Nc1ccc(N2CCN(C(=O)c3ccc(Cl)cc3)CC2)cc1)c1ccc([N+](=O)[O-])o1`, the activity increase over dofetilide control, less the hit threshold was -11%.

`Cc1cc(=O)oc(C)c1C(=O)NCCC(C)C`: the activity increase over dofetilide control, less the hit threshold was -17%.

In the case of `COc1ccccc1N=Nc1ccc(O)c2ncccc12`, the activity increase over dofetilide control, less the hit threshold was 2% (active).

For the compound `O=C(NC(=S)NC1CCCc2ccccc21)c1ccco1` (stereo unspecified), the activity increase over dofetilide control, less the hit threshold was 13% (active).

Turning to `Cc1ccc(NC(=O)C(=O)NNC(=O)c2cccs2)cc1`, the activity increase over dofetilide control, less the hit threshold was 74% (active).

In the case of `Cc1ccc(S(=O)(=O)Nc2ccc(O)c3ccccc23)c(C)c1`, the activity increase over dofetilide control, less the hit threshold is 5% (active).

On to `CCOc1cc(/C=C2/C(=O)ON=C2C)ccc1O`, for which the activity increase over dofetilide control, less the hit threshold was -22%.

In the case of `COc1cccc(N2CCN(CC(=O)NC(=O)NCc3ccco3)CC2)c1`, the activity increase over dofetilide control, less the hit threshold is -9%.

For the compound `CCOC(=O)N1CCN(C(=O)c2ccc(C)c(S(=O)(=O)Nc3ccccc3)c2)CC1`, the activity increase over dofetilide control, less the hit threshold was -1%.

For the compound `O=C(/C=C/Nc1ccc(F)c(F)c1)c1cccs1`, the activity increase over dofetilide control, less the hit threshold is -18%.

On to `Cc1ccc(-c2nc3c(Cl)cc(Cl)cc3c(=O)n2O)cc1`, for which the activity increase over dofetilide control, less the hit threshold was 83% (active).

For `CCOc1ccc(C(C)NC(=S)NC2CCCCC2)cc1` (stereo unspecified), the activity increase over dofetilide control, less the hit threshold is -9%.

`CC(C)CSC1=NSC2=NC(=O)/C(=C\c3ccccc3)C(=N)N12`: the activity increase over dofetilide control, less the hit threshold was 32% (active).
